# Laboratory results as given in the OligoGym collection.
# Experiments:
# Test in all cases: pooled miR-30 sensor sort-seq; sequence = guide strand
# Settings in all cases: shRNA
# [1] = molecular target: SREBF2
# [2] = molecular target: SRSF11
# [3] = molecular target: SRPK1
# [4] = molecular target: SSR4
# [5] = molecular target: ST6GAL2
# [6] = molecular target: SSX3
# [7] = molecular target: SSX5
# [8] = molecular target: SSX4B
# [9] = molecular target: STK32B
# [10] = molecular target: STRA6
# [11] = molecular target: STMN2
# [12] = molecular target: STRADB
# [13] = molecular target: STX12
# [14] = molecular target: SULT1A2
# [15] = molecular target: SYT2
# [16] = molecular target: TAS1R2
# [17] = molecular target: TC2N
# [18] = molecular target: TCL1B
# [19] = molecular target: TCTN3
# [20] = molecular target: TCERG1
# [21] = molecular target: TCEANC2
# Further: reference of the scale not given here.
sequence,measurement,setting,value
ATTACTGACAAATTGCAGCATC,sensor-assay potency score (higher = more potent),[1],-0.795
TTCCTCTTCATCATAATCCCGT,sensor-assay potency score (higher = more potent),[2],0.0321
TAGCTTCGTCTTCAAAGCCTGC,sensor-assay potency score (higher = more potent),[1],-1.4
ATCTAGTAGTTGAACAACCATT,sensor-assay potency score (higher = more potent),[3],-1.39
TCTTCTTGCTTGTTGATCGTTC,sensor-assay potency score (higher = more potent),[2],0.0447
TTGATCTTGAATGCCTTCTTTT,sensor-assay potency score (higher = more potent),[2],-0.673
TAGTAGGAAGGGGTGATCTGGG,sensor-assay potency score (higher = more potent),[4],-0.671
TGACTGTAAACAGAGGCGGGAT,sensor-assay potency score (higher = more potent),[4],-0.672
TACACGTGCACCTCTCTGCACA,sensor-assay potency score (higher = more potent),[5],-0.913
TGCGTCGTAGTACAGCTCGTGG,sensor-assay potency score (higher = more potent),[5],-0.842
TTTCTCCGAGACTTTCATCTTT,sensor-assay potency score (higher = more potent),[6],-0.136
TTGCTCATCAGTGAAAACGCTA,sensor-assay potency score (higher = more potent),[7],-0.328
AACAGAAACACTAACATCGAAC,sensor-assay potency score (higher = more potent),[7],-0.742
TTCATAAACCACCAGCTGCTTT,sensor-assay potency score (higher = more potent),[8],-1.07
TACACAAACTGAAATATGCATT,sensor-assay potency score (higher = more potent),[7],-0.947
AAGTAGTCGTCATCCTCCGGGT,sensor-assay potency score (higher = more potent),[5],-0.429
TTCTCTTTAGTGTTCTCCTGGA,sensor-assay potency score (higher = more potent),[5],0.105
TGATATTTGAGCATCATCCCTG,sensor-assay potency score (higher = more potent),[8],0.125
TTTAGTCATGACCTCATAGTTT,sensor-assay potency score (higher = more potent),[8],-0.792
TGTCTTGTTAATCTTCTCCAAG,sensor-assay potency score (higher = more potent),[8],-1.4
TTTATGTTCAAACCCATCTTGG,sensor-assay potency score (higher = more potent),[5],-0.693
TTTGGGTCCAGATATCATGTTA,sensor-assay potency score (higher = more potent),[6],-0.75
TTTGGTTGAATCTTCTCTTTAG,sensor-assay potency score (higher = more potent),[5],-0.877
TTCTCGGGCGTGATCTTCGGGA,sensor-assay potency score (higher = more potent),[7],-0.793
TTAGTCATGACCTCATAGTTTA,sensor-assay potency score (higher = more potent),[8],-0.622
AAAGTAGTCGTCATCCTCCGGG,sensor-assay potency score (higher = more potent),[5],0.386
TATCATGTTAATCTTCTCAGAG,sensor-assay potency score (higher = more potent),[6],-0.0343
TTAATGATGCGTATGGTGGTTT,sensor-assay potency score (higher = more potent),[5],-0.296
TTTAGCTTCATATACACATAGA,sensor-assay potency score (higher = more potent),[8],-0.61
TGCTTTTGCATCTTCTCTGGTA,sensor-assay potency score (higher = more potent),[7],-0.325
TTGAATCTTCTCTTTAGTGTTC,sensor-assay potency score (higher = more potent),[5],0.135
TGGTATTTGAGAACCAACCCTA,sensor-assay potency score (higher = more potent),[7],-0.335
TTGGTTGAATCTTCTCTTTAGT,sensor-assay potency score (higher = more potent),[5],-0.57
TTGTTAACCTTCTCAGAGGTAT,sensor-assay potency score (higher = more potent),[7],-0.473
TTGTTAATCTTCTCCAAGGTAC,sensor-assay potency score (higher = more potent),[8],-0.679
TCTCTGATATTTGAGCATCATC,sensor-assay potency score (higher = more potent),[8],-2.01
TAATCTTCTCCAAGGTACTTGG,sensor-assay potency score (higher = more potent),[8],-0.322
TTTCTCTCACGCACTCTGTGGG,sensor-assay potency score (higher = more potent),[7],-0.559
ATTCCTGTGGTTTCGATCGTTA,sensor-assay potency score (higher = more potent),[8],-0.284
TTTGTATCTTCTCTGGTATTTG,sensor-assay potency score (higher = more potent),[6],-1.22
AACCATTTTCTTCCTCTGCTGG,sensor-assay potency score (higher = more potent),[8],-0.606
TTGCTTTCTCTCACGCACTCTG,sensor-assay potency score (higher = more potent),[7],0.108
TTTGAGAACCAACCCTAGGTCT,sensor-assay potency score (higher = more potent),[7],-0.607
TTCATAAATCACCAGTTGCTTT,sensor-assay potency score (higher = more potent),[7],-1.18
TTCTCTCACGCACTCTGTGGGT,sensor-assay potency score (higher = more potent),[7],-1.32
ATATCATGTTAATCTTCTCAGA,sensor-assay potency score (higher = more potent),[6],-1.24
TTAATCTTCTCCAAGGTACTTG,sensor-assay potency score (higher = more potent),[8],0.0289
TTTTGTATCTTCTCTGGTATTT,sensor-assay potency score (higher = more potent),[6],-0.981
TAAGATTTGCGGAATATGGGGC,sensor-assay potency score (higher = more potent),[5],0.141
TTTATTCCCAACATCTTTCTCA,sensor-assay potency score (higher = more potent),[5],0.384
TAATGTGAACATGTCCGTGTTC,sensor-assay potency score (higher = more potent),[9],-0.137
TGAGATGTAGCACACTTCCAGA,sensor-assay potency score (higher = more potent),[10],-1.21
TTCCATTTTCAGGATCAGCTTT,sensor-assay potency score (higher = more potent),[11],-0.67
TCAATCTTCAAGAAGTTTCGGT,sensor-assay potency score (higher = more potent),[10],0.639
AACATGTCCGTGTTCATCCAGC,sensor-assay potency score (higher = more potent),[9],-0.285
TTTCTTCTGGATCTCCTCCAGG,sensor-assay potency score (higher = more potent),[11],-0.912
TTGCATGATCTGCAGCTCCCGG,sensor-assay potency score (higher = more potent),[9],-1.07
TTGTCTGGCTTGATGTCTCTGT,sensor-assay potency score (higher = more potent),[9],0.0607
TTCACTTCCATATCATCGTAAG,sensor-assay potency score (higher = more potent),[11],-0.831
TTTCTTAGTGTCTCGCTTCTGC,sensor-assay potency score (higher = more potent),[9],0.225
TGTAGCTGAAAGCACCAGCTTC,sensor-assay potency score (higher = more potent),[10],-0.655
TAGTGTCTCGCTTCTGCACGAT,sensor-assay potency score (higher = more potent),[9],-0.331
TTGGAGGTGTGGTAGCTGCTTC,sensor-assay potency score (higher = more potent),[10],-0.709
TAGGCACTGAAGCTCATCCAAC,sensor-assay potency score (higher = more potent),[10],-1.34
TTCTGCTCCTTTCACTACCGTC,sensor-assay potency score (higher = more potent),[9],-0.907
TTTCTTTCTCCAGAACCCCTGC,sensor-assay potency score (higher = more potent),[10],-0.557
TTTGCCAATCGCTTCTTCTTTT,sensor-assay potency score (higher = more potent),[9],-0.852
TACTGTGTGAGTTCCACTGGAG,sensor-assay potency score (higher = more potent),[12],0.0726
TTGCAAACAGAGCTGTACCAAG,sensor-assay potency score (higher = more potent),[12],-0.672
TTTGCTTCACTTCCATATCATC,sensor-assay potency score (higher = more potent),[11],-1.64
TAGATGCAGTGTCTCAAGCAGA,sensor-assay potency score (higher = more potent),[10],-0.804
TTGGAGAAGCTAAAGTTCGTGG,sensor-assay potency score (higher = more potent),[11],-0.769
TTCCTCAGAGTAGCTGCTCTGC,sensor-assay potency score (higher = more potent),[10],-1.09
TGTAATGTGAACATGTCCGTGT,sensor-assay potency score (higher = more potent),[9],1.03
TAATAGCAGCTAGATTAGCCTC,sensor-assay potency score (higher = more potent),[11],-0.915
TTACTGTGTGAGTTCCACTGGA,sensor-assay potency score (higher = more potent),[12],0.572
TAAGTATAGATGTTGATGTTGC,sensor-assay potency score (higher = more potent),[11],-0.111
TTTCGGTACGTGTAGTAGCCGG,sensor-assay potency score (higher = more potent),[10],-0.648
TTCTTCTTTCCTCTGCAGCCTC,sensor-assay potency score (higher = more potent),[11],-0.81
TTCACTACCGTCGCTATGTTGA,sensor-assay potency score (higher = more potent),[9],-0.4
TAGTACTTGTAGATCTTGGGCA,sensor-assay potency score (higher = more potent),[10],0.389
ATCATCGTAAGTATAGATGTTG,sensor-assay potency score (higher = more potent),[11],-0.449
TTCTTGAACACCGCGTCCCAGT,sensor-assay potency score (higher = more potent),[9],-0.825
TTCGGTACGTGTAGTAGCCGGG,sensor-assay potency score (higher = more potent),[10],-0.203
TTTTCCTCCGCCATCTTGCTGA,sensor-assay potency score (higher = more potent),[11],-0.369
TTGATTTGCTTCACTTCCATAT,sensor-assay potency score (higher = more potent),[11],-0.805
TTCTACTTGGAGCTCATAGTGA,sensor-assay potency score (higher = more potent),[12],-0.852
TTGGATTCTAGAATCATCTCTT,sensor-assay potency score (higher = more potent),[9],0.951
TTCTGAAGGACTTCTCGCTCGT,sensor-assay potency score (higher = more potent),[11],0.283
AACAGTCCCAGTATCTTCCAGG,sensor-assay potency score (higher = more potent),[10],-0.995
TTTAATAAGTTCCAAATCCTGC,sensor-assay potency score (higher = more potent),[13],-0.773
TTGTGGAGTGTTGTAACTGTTG,sensor-assay potency score (higher = more potent),[13],-1.19
TGTGTTTTTCAGAGTCTCCATC,sensor-assay potency score (higher = more potent),[14],-0.796
ACCCATAGGACACTTCTCCAGC,sensor-assay potency score (higher = more potent),[14],-2.4
TTCTGAATCTGCTCGAAGGGGA,sensor-assay potency score (higher = more potent),[15],0.015
TTCATATTCATCTTCAGTGTGG,sensor-assay potency score (higher = more potent),[16],0.0168
TTACTGTCTTCACTTATCCAAA,sensor-assay potency score (higher = more potent),[17],-1.52
AACTGGAATCCGCTGCTCGGTA,sensor-assay potency score (higher = more potent),[18],-1.06
TGTTAGGACCAGCTGCTCCATA,sensor-assay potency score (higher = more potent),[18],-1.25
TTTTACTCTCTAGGAAACCTGC,sensor-assay potency score (higher = more potent),[19],-1.11
TAACTTGCTGAGAATCCTGTAT,sensor-assay potency score (higher = more potent),[19],-0.198
TTAATCTTCTCTTCTAACTTTT,sensor-assay potency score (higher = more potent),[20],-0.478
TTACGCATCTTGTTCACAGTGT,sensor-assay potency score (higher = more potent),[21],0.769
TTACTCTCTAGGAAACCTGCAG,sensor-assay potency score (higher = more potent),[19],0.205
TTCTGATTGCTGAATAACCTTA,sensor-assay potency score (higher = more potent),[20],-0.804
TTGAGTTTCAGTTACCTGCAGG,sensor-assay potency score (higher = more potent),[21],-0.555
TTTTAACAGAGCAACTTCCATT,sensor-assay potency score (higher = more potent),[19],-0.964
TTATTATCGTCTCTCTTCCGTT,sensor-assay potency score (higher = more potent),[20],-0.906
TTGTGCTTGCACTTGTGCCTGG,sensor-assay potency score (higher = more potent),[20],0.389
TTGCTTTGAATCTTGAATCTTT,sensor-assay potency score (higher = more potent),[20],0.533
TTCACAGTGTGACCTATCCTTG,sensor-assay potency score (higher = more potent),[21],-0.944
TTCATATCTGCTGCCCTGGGAG,sensor-assay potency score (higher = more potent),[18],-0.879
TGCTCCATAGAGTCAATCTGGC,sensor-assay potency score (higher = more potent),[18],-0.928
TCCTCATCTTCGTAGATGCCAG,sensor-assay potency score (higher = more potent),[18],-1.52
TTGAAGTGAATGATTCGCCTCC,sensor-assay potency score (higher = more potent),[19],0.789
TCTGCTATTTCCCAGAAACTGG,sensor-assay potency score (higher = more potent),[18],-1.48
TTGTCTACACAAACCCAGCTTG,sensor-assay potency score (higher = more potent),[19],-0.828
TTGATTTTAACACTTCCCTGGA,sensor-assay potency score (higher = more potent),[21],0.232
TTGAACCGCACGACCACAGTCA,sensor-assay potency score (higher = more potent),[18],-0.246
TTAGAATCCATGAAAACTCTTG,sensor-assay potency score (higher = more potent),[19],0.212
